Bioassay records: PubChem, The Scripps Research Institute Molecular Screening Center
A selection: hits, their analogues and other compounds. The true share with any hit is near 2.3%.
pPAFAH inh = pPAFAH (human) enzyme inhibition; Q13093; recombinant pPAFAH, FP-rhodamine probe fluorescence polarization; inhibition, % at 3.39 µM; 330,000 compounds, 1.5% hits; AID 463082;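 active means inhibition above the mean inhibition across the screen plus 3 SD, cut at about 25% in these data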;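 further: inhibitors block binding of the rhodamine activity-based probe so polarization drops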
Fam108B counter = blocks mouse Fam108B hydrolase in RBBP9 counter-screen. 300,000 compounds, 0.33% hits. recombinant Fam108B, FP-Rh probe fluorescence polarization. inhibition, % at 9.51 µM;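 active means inhibition above the screen mean inhibition plus 3 SD, computed separately per campaign, cut at about 18% in these data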;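 further: inhibitors lower polarization as less probe binds the enzyme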
PME-1 primary = PME-1 (human) inhibition; inhibition, % at 5.9 µM; 320,000 compounds, 0.53% hits; Q9Y570; recombinant PME-1, FP-Rh probe fluorescence polarization;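 active means inhibition above the campaign mean of all compounds plus 3 SD, cut at about 26% in these data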;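 further: competitive labeling of PME-1 active site by serine hydrolase directed probe; inhibitors block probe labeling so polarization falls and inhibition rises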
Target sequence (Q9Y570 whole entry, looked up): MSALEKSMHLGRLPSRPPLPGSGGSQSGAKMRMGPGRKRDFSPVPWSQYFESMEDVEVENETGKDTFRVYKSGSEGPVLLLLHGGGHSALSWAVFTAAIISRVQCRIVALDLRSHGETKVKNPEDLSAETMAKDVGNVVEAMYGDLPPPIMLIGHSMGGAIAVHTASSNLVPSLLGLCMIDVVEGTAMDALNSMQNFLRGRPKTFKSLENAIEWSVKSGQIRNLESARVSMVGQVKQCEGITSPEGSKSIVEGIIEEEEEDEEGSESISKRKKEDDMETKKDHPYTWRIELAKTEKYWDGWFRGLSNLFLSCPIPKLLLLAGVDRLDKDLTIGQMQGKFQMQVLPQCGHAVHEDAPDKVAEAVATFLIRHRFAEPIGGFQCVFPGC
PAD4 FP inh = blocks human protein arginine deiminase 4; recombinant PAD4, RCA probe fluorescence polarization; inhibition, % at 6.36 µM; 330,000 compounds, 0.41% hits;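 active means percent inhibition above a cutoff equal to the mean of all tested compounds plus 3 SD, cut at about 15% in these data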
GSTO1 counter = blocks human GSTO1 in RBBP9 counter-screen; P78417; 300,000 compounds, 1.1% hits; recombinant GSTO1, activity-based probe fluorescence polarization; inhibition, % at 5.96 µM;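 active means inhibition above the campaign mean inhibition plus 3 SD, cut at about 35% in these data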
GSTO1 inh conf = confirmation of human GSTO1 inhibitors | inhibition, % at 5.96 µM | shares compounds with GSTO1 counter | AID 2176 | recombinant GSTO1, probe fluorescence polarization | 2,400 compounds, 54% hits;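 active means inhibition above the primary screen's cutoff, its mean inhibition plus 3 SD, cut at about 35% in these data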;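 further: loss of polarization as inhibitors block binding of rhodamine sulfonate ester activity probe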
GSTO1 ABPP inh = blocks recombinant human glutathione S-transferase omega 1; AID 463110; recombinant GSTO1, gel ABPP SE-Rh probe fluorescence; 130 compounds, 30% hits; inhibition, % at 1 µM; shares compounds with GSTO1 counter;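 active means inhibition of the enzyme GSTO1 above about 75%, limit read from the data; inactive means inhibition below that limit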
pPAFAH confirm = confirmation of human plasma PAF acetylhydrolase (pPAFAH) inhibitors; shares compounds with pPAFAH inh; recombinant pPAFAH, FP-Rh probe fluorescence polarization; inhibition, % at 3.39 µM; 2,300 compounds, 72% hits;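 active means mean inhibition of the triplicate above the hit cutoff set for the earlier primary screen, cut at about 25% in these data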
PAD4 FP conf = PAD4 (human) inhibition, confirmed | 1,200 compounds, 28% hits | recombinant PAD4, RCA probe fluorescence polarization | shares compounds with PAD4 FP inh | AID 488796 | inhibition, % at 6.36 µM;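 active means mean inhibition across replicates above the hit cutoff set by the earlier primary screen, cut at about 15% in these data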;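 further: inhibitors block active-site labeling by the probe so polarization falls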
Numbers stand for hits; - = inactive; . = no result given.

SMILES | pPAFAH inh | Fam108B counter | PME-1 primary | PAD4 FP inh | GSTO1 counter | GSTO1 inh conf | others
Cc1cc(=O)oc2cc(OCC(=O)N3CCN(Cc4ccc5c(c4)OCO5)CC3)ccc12 | - | - | - | - | - | .
O=C1Nc2cc(C(=O)N3CCC4(CC3)OCCO4)ccc2NC1CSCc1cccc(F)c1 (stereo not given) | - | - | - | - | - | .
COc1ccc([C@@H](O)[C@@H](N)c2ccccc2)cc1 | - | - | - | - | - | .
CNc1ccc2oc(C[C@H]3O[C@@]4(CC[C@H]3C)O[C@H]([C@H](C)C(=O)c3ccc[nH]3)[C@H](C)C[C@H]4C)nc2c1C(=O)O | 38 | - | - | 57 | 42 | - | pPAFAH confirm=-;PAD4 FP conf=-
COCCNC(=O)c1c(N)n(CCC(C)C)c2nc3ccccc3nc12 | - | - | - | 40 | 75 | - | PAD4 FP conf=-
c1ccc(-c2[nH]c[n+](CC3CO3)c2-c2ccccc2)cc1 (stereo not given) | - | - | - | - | 76 | 81 | GSTO1 ABPP inh=-
C#C[C@@]1(O)CCC2C3CCC4=C/C(=N/OCC(=O)NC(C(=O)O)C(C)O)CC[C@]4(C)C3CC[C@@]21C (stereo not given in full) | - | - | - | - | - | .
COc1ccc(-n2c(/C=C/c3ccc(O)c(O)c3)nc3ccccc3c2=O)cc1 | 37 | - | 34 | - | - | . | pPAFAH confirm=46
C[C@]12CC[C@@H]3c4ccc(O)c(O)c4CC[C@H]3[C@@H]1CC[C@@H]2O | - | - | - | - | 61 | -
CCOc1ccccc1-n1c(O)c(C=NCCCn2ccnc2)c(=O)[nH]c1=O | - | - | - | - | - | .
CC[C@H](C)/C=C(C)/C=C/C1=CC2=C(Cl)C(=O)[C@@](C)(OC(C)=O)C(=O)C2=CO1 | 79 | - | - | - | 36 | . | pPAFAH confirm=79
c1ccc(OCC2CO2)cc1 (stereo not given) | - | . | - | - | . | .
CN(C)C1C(=O)C(C(N)=O)=C(O)C2(O)C(=O)C3=C(O)c4c(O)cccc4C(C)(O)C3C(O)C12 (stereo not given) | 73 | - | - | - | 68 | 42 | pPAFAH confirm=-
CCOC(=O)c1c(N)n(CCCOC(=O)c2ccco2)c2nc3ccccc3nc12 | - | - | - | - | - | .
CN(C)S(=O)(=O)c1cc(NC(=O)COC(=O)Cc2ccccc2)ccc1Cl | - | - | - | - | - | .
O=C(C1CCN(S(=O)(=O)c2ccccc2)CC1)N1CCC2(CC1)OCCO2 | - | - | - | - | - | .
COC(=O)C1=C(c2ccc3ccccc3c2)C[C@@H]2CC[C@H]1N2C(=O)N1CCCCC1 | - | . | - | - | . | .
C=C(C)Cn1c(=O)n(CC2CS2)c2ccccc21 (stereo not given) | - | - | - | - | 50 | 46
Cc1ccc(-c2cc(-c3ccccc3)cc(-c3ccccc3)[n+]2-c2ccc(C(=O)O)cc2)cc1 | 38 | - | - | - | - | . | pPAFAH confirm=-
CCOc1cc2c(cc1OCC)-n1cccc1C(c1c(O)cccc1OC)NC2 (stereo not given) | - | - | - | - | - | .
COc1ccc2nc3oc(C(=O)N4CCC5(CC4)OCCO5)cc3cc2c1 | 44 | - | - | - | - | . | pPAFAH confirm=36
CCN(CC)c1ccc(N=Cc2c(O)n(-c3cc(OC)ccc3OC)c(=O)[nH]c2=O)cc1 | 38 | - | - | 18 | - | . | pPAFAH confirm=-;PAD4 FP conf=-
CN1CC=C2C(C#N)=C(N)C(C#N)(C#N)C(c3ccncc3)C2C1 (stereo not given) | - | - | - | 27 | - | . | PAD4 FP conf=-
CCN(CC)c1ccc(N=Cc2c(O)n(Cc3ccco3)c(=O)[nH]c2=O)cc1 | 46 | - | - | 16 | - | . | pPAFAH confirm=-;PAD4 FP conf=-
N=c1sccn1Cc1ccc(Cl)cc1Cl | - | - | - | - | 75 | -
SMILES | pPAFAH inh | Fam108B counter | PME-1 primary | PAD4 FP inh | GSTO1 counter | GSTO1 inh conf | others
O=C1NC(=O)C(Sc2ccccc2[N+](=O)[O-])C(=O)N1 | - | - | - | - | 48 | -
COc1ccc(OC)c(-n2c(O)c(C=Nc3c(C)n(C)n(-c4ccccc4)c3=O)c(=O)[nH]c2=S)c1 | - | - | - | - | - | .
Cc1c(C(=O)Nc2ccccc2)c2cc(O)ccc2n1Cc1ccccc1 | - | - | - | - | - | .
COC(=O)C1=C(c2ccc(F)cc2OCc2ccccc2)C[C@@H]2CC[C@H]1N2C(=O)NCCCc1ccccc1 | - | . | - | - | . | .
CN1/C(=C\C=Nc2ccccc2)C(C)(C)c2ccccc21 | - | - | - | - | - | .
CCN(CCO)c1ccc(N=Cc2c(O)n(C)c(=S)[nH]c2=O)cc1 | 37 | - | - | 40 | 48 | . | pPAFAH confirm=-;PAD4 FP conf=-
C=CCNC(=O)c1c(N)n(CCN2CCOCC2)c2nc3ccccc3nc12 | - | - | - | - | - | .
